Screening results as filed in PubChem BioAssay.
SKKanGAS inh = S. pyogenes SKKanGAS growth inhibitors in kanamycin, primary screen, streptokinase expression inhibitor project, SKKanGAS strain, BacTiter-Glo luminescence; 6 h; inhibition, % at 7.5 µM; hit rate 1.3% among 300,000; AID 1662, 2009;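 active = mean replicate score, as percent of positive control median, at least 50; inconclusive = mean below 50 but one replicate at or above 50; inactive = mean and every replicate below 50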;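 also: strain carries kanamycin resistance gene driven by streptokinase promoter and grows in 40 µg/ml kanamycin; loss of luminescence reflects streptokinase promoter inhibition or plain growth inhibition; 0% = median of DMSO wells and 100% = positive control at its reference dose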
GRIN3A LBD mod = binders of NR3A ligand-binding domain, primary screen, biophysical, differential scanning fluorimetry, uHTS. Glutamate receptor ionotropic, NMDA 3A (GRIN3A) ligand-binding domain. NR3A LBD differential scanning fluorimetry, Tm shift; 0% = protein alone, 100% = glycine-bound protein. Tm shift relative to glycine control, % at 25 µM. hit rate 2.5% among 340,000. AID 1259313, 2017;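 active = melting temperature shift of at least 10% of the positive control shift, at one fixed dose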
Mdm2-MdmX inh = inhibitors of human Mdm2-MdmX association, primary screen, cell-based, luminescence, split luciferase, SaOS-2, uHTS; SaOS-2 split-luciferase Mdm2/MdmX complementation; inhibition, % at 8 µM; hit rate 3% among 330,000;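 active = inhibition of at least 50% at 8 µM in the primary screen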
Beta apoptosis = inhibitors of cytokine-induced beta cell apoptosis, primary screen, luminescence | INS-1E cytokine-induced death, ATP luminescence, 48 h; percent of positive-control rescue, neutral wells zero | protection from apoptosis, % (test concentration not listed) | hit rate 0.8% among 300,000;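 active = Every replicate reaches about 75%, or at least half do and their mean reaches it too, limit read from the data; inconclusive = At least half of replicates reach the limit but their mean does not; inactive = Under half of replicates reach the limit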;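 also: 0% = cytokine-treated negative control wells and 100% = positive control rescue; higher means more ATP so stronger rescue from cytokine killing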
CSC inhib = cancer stem cell viability inhibitors, primary screen, luminescence; cancer stem cell-like cells viability; inhibition, % at 7.5 µM; hit rate 1.1% among 300,000; AID 2717, 2010; in the data active = inhibition above about 75%; inconclusive = no clear call, values can overlap the other calls; tested in HMLE shEcad cells
MPTP inh = mitochondrial permeability transition pore inhibitors, primary screen, biochemical, isolated mouse mitochondria, absorbance | Ca2+ swelling absorbance, 30 min | inhibition, % at 10 µM | hit rate 1.4% among 360,000 | AID 602449, 2012;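 active = inhibition of 50% or more, scaled per plate between neutral and stimulator controls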;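 also: 0% = DMSO wells given calcium and 100% = 1 mM EGTA wells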
Mdm2-MdmX conf = Mdm2-MdmX complex disruptors, retested hits, confirmation, luminescence, single concentration | shares compounds with Mdm2-MdmX inh | inhibition, % at 8 µM | Mdm2-MdmX binding, luminescent assay | hit rate 55% among 10,000 | AID 489028, 2010; in the data active = inhibition above about 40%
FLuc counter = full-length luciferase signal inhibition, confirmation, counter-screen for Mdm2/MdmX interaction inhibitor project, cell-based, single concentration, SaOS-2; shares compounds with Mdm2-MdmX inh; SaOS-2 full-length luciferase counterscreen, luminescence; inhibition, % at 8 µM; hit rate 77% among 6,200; AID 504607, 2011;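 active = mean inhibition at 8 µM reaching about 37%, which flags the compound as non-specific, limit read from the data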;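 also: p53-null SaOS-2 cells with luciferase driven by a doxycycline-inducible promoter; compound on cells about two nights before reading with doxycycline added after day one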
Starred values were filed as active, the others as inactive; ? = inconclusive; . = no result shown. Shown are actives, neighbours in structure and some others; about 6.9% of the full set was active somewhere.

SMILES	SKKanGAS inh	GRIN3A LBD mod	Mdm2-MdmX inh	Beta apoptosis	CSC inhib	MPTP inh	Mdm2-MdmX conf	others
CCc1ccc(-n2c(SCC(=O)c3ccc4c(c3)NC(=O)CO4)nc3ccccc3c2=O)cc1	-5	-1	64*	42	22	-2	-4
Cc1cc2cc(C)c(NCCNC(=O)c3cccs3)nc2cc1C	-3	0	17	17	.	3	.
Cc1nc(SCc2nc3c([N+](=O)[O-])cccc3[nH]2)c2oc3ccccc3c2n1	.	1	58*	-7	.	2	14
CCN1CCN(c2ccc(NC(=O)CCc3c(C)nc4c(-c5ccc(F)cc5)c(C)nn4c3C)cc2)CC1	10	-5	55*	12	81*	-6	36
COc1ccc(C2=NN(c3ccc(C=O)cc3)C(c3ccccc3)C2)cc1 (centres undefined)	0	1	-13	10	29	.	.
O=[N+]([O-])c1ccc(NCCCN2CCOCC2)c([N+](=O)[O-])c1	-4	1	-10	1	-23	-1	.
CN(C)C(CNC(=O)CCNS(=O)(=O)c1ccccc1C(F)(F)F)c1ccccc1 (centres undefined)	.	1	-23	-4	-26	1	.
CC(C)Cc1ccc(CN2CCCC(NC(=O)c3cnc4ccccn4c3=O)C2)cc1 (centres undefined)	-2	7	60*	-7	-2	2	20
COc1ccccc1NS(=O)(=O)c1ccc(-c2cnc(C3CC3)o2)cc1	-15	2	70*	16	17	-1	64*	FLuc counter=81*
Cc1ccccc1NC(=O)CN1C(=O)NC2(CCc3ccccc32)C1=O (centres undefined)	.	-2	3	-1	-16	-2	.
COc1ccccc1C(=O)NNC1=C(C(=O)C(F)(F)F)CCC1	2	-4	70*	10	-2	6	58*	FLuc counter=72*
CCn1c(CC(=O)Nc2ccc(C)c(Cl)c2)nnc1SCC(=O)Nc1nc(C)cs1	4	0	63*	-5	0	0	-2
O=C(CCCN1C(=O)/C(=C/c2cccc(Br)c2)SC1=S)Nc1cccnc1	19	-3	78*	-9	-16	-1	78*	FLuc counter=63*
C[C@H](NC(=O)c1[nH]cnc1C(=O)Nc1ccc(Cl)cc1)C(=O)OC(C)(C)C	23	-1	50*	1	-24	1	30
Cc1nnc(SCc2cc(=O)[nH]c(/N=C(\N)Nc3ccccc3)n2)s1	-1	-3	36	-1	4	0	.
OCCC1CN(Cc2ccon2)CCN1Cc1ccccc1 (centres undefined)	6	-6	-21	-5	4	-2	.
O=c1[nH]c(=O)n(CCc2ccc(F)cc2)c(O)c1C=NCc1ccc2c(c1)OCO2	-7	-2	80*	-3	.	0	6
Cc1cc(C(=O)CSc2nnc3ccccn23)c(C)n1-c1ccccc1	-4	3	82*	1	-8	16	86*	FLuc counter=30
Cc1oc2c(Cl)c(Cl)c(O)c(CN(C)C)c2c1C(=O)c1ccc(Cl)cc1	39	-2	59*	-7	-19	2	66*	FLuc counter=27
Oc1ccc(-c2[nH]ncc2-c2ccc(Br)cc2)c(O)c1	-5	7	56*	3	12	1	20
COC(=O)c1c(-c2cc(OC)cc(OC)c2)sc2ccc(OC)cc12	.	10	-2	2	.	0	.
COc1ccc(C(CCN2CCCC(C)C2)c2c(OC)cc(OC)c3c(-c4ccccc4)cc(=O)oc23)cc1 (centres undefined)	10	1	100*	51	27	4	17
CN(C)c1ccc(/C=C/CNC[C@H]2O[C@@H](n3ccc(N)nc3=O)[C@H](O)[C@@H]2O)cc1	.	.	.	.	.	0	.
COc1cccc(NC(=O)Nc2nc(-c3ccc(OC)c(OC)c3)cs2)c1	33	23*	96*	17	104*	19	98*	FLuc counter=52*
CCCc1nnc(SCC(=O)NC2CC2)n1C	3	-6	9	-1	-7	0	.
SMILES	SKKanGAS inh	GRIN3A LBD mod	Mdm2-MdmX inh	Beta apoptosis	CSC inhib	MPTP inh	Mdm2-MdmX conf	others
COc1ccc(CCNc2cc(C)nc3c(-c4ccccc4)c(C)nn23)cc1OC	2	0	17	-14	53	2	.
O=C(NN=Cc1c(F)c(F)c(F)c(F)c1F)c1ccc(NS(=O)(=O)c2cccs2)cc1	.	4	53*	-6	15	-1	-16
COc1ccc(-c2cc3c(=O)n(CC(=O)NCCCN4CCC(N5CCCCC5)CC4)ncn3n2)cc1	-1	7	67*	5	18	2	26
O=C(CCl)Nc1cccc(S(=O)(=O)NC2=NCCCCC2)c1	.	-2	62*	-18	61	0	69*	FLuc counter=36
Cc1nc(N2CCN(C)CC2)c2c(C)c(C(=O)Nc3ccc(C)c(F)c3)sc2n1	-13	-2	50*	-11	10	-2	34
Cc1ccc(/C=C2/SC(=S)N(CCC(=O)N3CCOCC3)C2=O)cc1	8	-2	22	-19	17	-2	.
Cc1ccc(S(=O)(=O)NCCC(=O)NNC(=O)c2ccccc2O)cc1C	-5	1	37	-2	20	-1	.
c1ccc(Oc2ccccc2-c2cc(NCCc3cccnc3)n3nccc3n2)cc1	.	.	.	.	.	1	.
COc1ccc(C(=O)/C=C/C(=O)N(CC(=O)NC2CCCCC2)CC2CCCO2)c(O)c1 (centres undefined)	-36	0	60*	49	4	-4	29
O=C(COc1ccccc1[N+](=O)[O-])NNC(=O)Nc1cccc2ccccc12	3	-1	7	-14	6	2	.
Cc1onc(C(=O)Nc2cccc(C(F)(F)F)c2)c1[N+](=O)[O-]	9	-3	27	.	.	-1	.
O=C(Nc1nc2cc3c(cc2s1)OCCO3)C1=COCCO1	27	11*	87*	20	13	-1	83*	FLuc counter=39*
